# Measurements taken from PubChem BioAssay.
# Where “and” joins values, the source holds several entries; their conditions need not be identical. Equal values may be shown once. Results filed as inconclusive are left out. Calls of active or inactive are those of the source. Unless noted, the limit is not given here; nearly all actives have AC50 up to about 26 µM.
# Tests used:
# [1] = viability loss in pontine glioma line – cell-based, SU-DIPG-XVII, MIPE5.0, CellTiter-Glo, qHTS, dose response (AID 1347060); conditions: CellTiter-Glo ATP luminescence;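 as to AC50: cells exposed to compound for 48 hours before viability readout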
# [2] = viability loss in pontine glioma line – cell-based, SU-DIPG-XIII, MIPE4.0, CellTiter-Glo, qHTS, dose response (AID 1347061; cut-off not given, nearly all actives have AC50 up to about 37 µM;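 also: cells exposed to compound for 48 hours before readout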); conditions: CellTiter-Glo ATP luminescence
# [3] = viability loss in pontine glioma line – cell-based, JHH-DIPG-1, MIPE4.0, CellTiter-Glo, qHTS, dose response (AID 1347062; cut-off not given, nearly all actives have AC50 up to about 27 µM;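 as to AC50: cells exposed to compound for two days before readout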); conditions: JHH-DIPG-1 viability, CellTiter-Glo ATP luminescence
# [4] = viability loss in pontine glioma line – cell-based, SU-DIPG-IV, MIPE4.0, CellTiter-Glo, qHTS, dose response (AID 1347063; cut-off not given, nearly all actives have AC50 up to about 30 µM;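 also: compound exposure lasted 48 hours before the viability readout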); conditions: CellTiter-Glo ATP luminescence
# [5] = viability loss in pontine glioma line – cell-based, SU-DIPG-XIII, MIPE5.0, CellTiter-Glo, qHTS, dose response (AID 1347064; cut-off not given, nearly all actives have AC50 up to about 23 µM;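 as to AC50: cells exposed to compound for 48 hours before the viability read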); conditions: CellTiter-Glo ATP luminescence
# [6] = viability loss in pontine glioma line – cell-based, SU-DIPG-XXV, MIPE5.0, CellTiter-Glo, qHTS, dose response (AID 1347065); conditions: CellTiter-Glo ATP luminescence;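 also: cells exposed to compound for 48 hours before ATP readout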
# [7] = growth inhibition of DIPG cells – cell-based, MIPE4.0 library, CellTiter-Glo luminescence, qHTS (AID 1347066; cut-off not given, nearly all actives have AC50 up to about 30 µM;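 also: cells exposed to compound for 48 hours before readout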); conditions: SU-DIPG-VI viability, CellTiter-Glo ATP luminescence
# [8] = JHH-DIPG-1 glioma cell viability, MIPE5.0 library, CellTiter-Glo luminescence, qHTS (AID 1347067); conditions: JHH-DIPG-1 glioma viability, CellTiter-Glo ATP luminescence;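 also: cells exposed to compound for 48 hours before readout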
# [9] = growth inhibition of DIPG cells – cell-based, MIPE5.0 library, qHTS (AID 1347068; cut-off not given, nearly all actives have IC50 up to about 30 µM;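 as to IC50: cells exposed to compound for 48 hours before viability readout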); conditions: SU-DIPG-XXV viability
# [10] = viability loss with induced miR-34 in A549 – imaging, A549 dox-inducible miR-34, nuclei and caspase counts, primary screen (AID 1347080;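 active = compounds whose cell count with miR-34 switched on is under 0.7 times the count with it off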); conditions: A549 miR-34 inducible, Hoechst nuclei count, 48 h
# [11] = MELAS cybrid and Rieske KO viability enhancers – cell-based, MELAS cybrids, Rieske KO mouse fibroblasts, CellTiter-Glo, primary screen (AID 1508586;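 active = mean z-score across replicates of 1.96 or higher in either the MELAS or the Rieske mutant cell line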;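 also: z relative to plate mean and SD of compound and empty wells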); conditions: low glucose
# [12] = stronger effect = lower value, cell number ratio, induced over uninduced
# [13] = measured here: relative caspase fold change +Dox/-Dox
# [14] = measured here: total cells with miR-34 induction, stronger effect = lower value
# [15] = measured here: total cells without miR-34 induction
# [16] = MELAS cybrid survival, CellTiter-Glo 48 h, stronger effect = higher value
# [17] = Rieske KO mouse fibroblast survival, CellTiter-Glo 72 h
smiles,measurement,setting,value
Cc1ccc(O)c(C(CCN(C(C)C)C(C)C)c2ccccc2)c1 (configuration not stated),outcome,[1],inactive
same,outcome,[2],inactive
same,outcome,[3],inactive
same,outcome,[4],inactive
same,outcome,[5],inactive
same,outcome,[6],inactive
same,outcome,[7],inactive
same,outcome,[8],inactive
same,outcome,[9],inactive
same,fold change,[10]; [12],0.945 (inactive) and 0.96 (inactive) and 0.87 (inactive)
same,fold change,[10]; [13],1.69 and 0.719 and 5.48
same,cell count,[10]; [14],8130 and 7320 and 11700
same,cell count,[10]; [15],8600 and 7630 and 13400
same,z-score,[11]; [16],-0.247 (inactive)
same,z-score,[11]; [17],-0.0904
CCS(=O)(=O)c1cccc(-c2cc(C(=O)NC3CCN(C)CC3)c(C)c3[nH]c4ncc(C)cc4c23)c1,AC50,[1],0.59 µM (active)
same,AC50,[2],2.96 µM (active)
same,AC50,[3],2.64 µM (active)
same,AC50,[4],5.26 µM (active)
same,AC50,[5],1.48 µM (active)
same,AC50,[6],0.59 µM (active)
same,AC50,[7],8.33 µM (active)
same,AC50,[8],1.48 µM (active)
same,IC50,[9],1.48 µM (active)
same,fold change,[10]; [12],1.06 (inactive)
same,fold change,[10]; [13],0.946
same,cell count,[10]; [14],1160
same,cell count,[10]; [15],1090
same,z-score,[11]; [16],2.57 (active)
same,z-score,[11]; [17],-0.249
O=C(NCc1ccccc1)c1csc(Nc2ccncn2)n1,AC50,[1],18.6 µM (active)
same,AC50,[2],20.9 µM (active)
same,AC50,[3],4.18 µM (active)
same,AC50,[4],9.35 µM (active)
same,AC50,[5],14.8 µM (active)
same,AC50,[6],16.6 µM (active)
same,AC50,[7],16.6 µM (active)
same,AC50,[8],16.6 µM (active)
same,IC50,[9],23.5 µM (active)
same,fold change,[10]; [12],0.918 (inactive)
same,fold change,[10]; [13],0.977
same,cell count,[10]; [14],4990
same,cell count,[10]; [15],5440
same,z-score,[11]; [16],-0.235 (inactive)
same,z-score,[11]; [17],-0.0999
CCN(CC)Cc1ccc2cc(COC(=O)Nc3ccc(C(=O)NO)cc3)ccc2c1,AC50,[1],5.25 µM (active)
same,AC50,[2],11.8 µM (active)
same,AC50,[3],2.64 µM (active)
same,AC50,[4],5.26 µM (active)
same,AC50,[5],2.63 µM (active)
same,AC50,[6],1.66 µM (active)
same,AC50,[7],1.66 µM (active)
same,AC50,[8],1.48 µM (active)
same,IC50,[9],18.6 µM (active)
same,fold change,[10]; [12],1.01 (inactive)
same,fold change,[10]; [13],0.529
same,cell count,[10]; [14],1260
same,cell count,[10]; [15],1250
same,z-score,[11]; [16],1.32 (inactive)
same,z-score,[11]; [17],-3.38
CN1c2cc(O)c(N=NC(N)=O)cc2CC1S(=O)(=O)O (configuration not stated),outcome,[1],inactive
same,outcome,[2],inactive
same,outcome,[3],inactive
same,outcome,[4],inactive
same,outcome,[5],inactive
same,outcome,[6],inactive
same,outcome,[7],inactive
same,outcome,[8],inactive
same,outcome,[9],inactive
same,fold change,[10]; [12],0.929 (inactive)
same,fold change,[10]; [13],0.61
same,cell count,[10]; [14],9600
same,cell count,[10]; [15],10300
same,z-score,[11]; [16],-0.39 (inactive)
same,z-score,[11]; [17],0.79
Clc1ccc(C(c2ccc(Cl)cc2)n2cc[n+](CC(OCc3ccc(Cl)cc3Cl)c3ccc(Cl)cc3Cl)c2)cc1 (configuration not stated),AC50,[1],2.95 µM (active)
same,AC50,[2],23.5 µM (active)
same,AC50,[3],16.6 µM (active)
same,AC50,[4],9.35 µM (active)
same,AC50,[5],2.63 µM (active)
same,AC50,[6],2.35 µM (active)
same,AC50,[7],13.2 µM (active)
same,AC50,[8],2.63 µM (active)
same,IC50,[9],3.72 µM (active)
CC[C@H](CC[C@@H](C)[C@H]1CC[C@H]2[C@@H]3CC=C4C[C@@H](O)CC[C@]4(C)[C@H]3CC[C@]12C)C(C)C,outcome,[1],inactive
same,outcome,[2],inactive
same,outcome,[3],inactive
same,outcome,[4],inactive
same,outcome,[5],inactive
same,outcome,[6],inactive
same,outcome,[7],inactive
same,outcome,[8],inactive
same,outcome,[9],inactive
same,fold change,[10]; [12],0.94 (inactive)
same,fold change,[10]; [13],0.534
same,cell count,[10]; [14],8770
same,cell count,[10]; [15],9330
